Drawing on PubChem BioAssay (NCATS), this text covers Potency for 39 compounds.

SMILES strings stand for the structures. Results filed as inconclusive are left out. Where a call stands in place of a potency, no number is given. Activity calls are given as the source filed them. Calls come from the whole dose curve; as a rule, active = well fitted inhibition curve with a large enough effect; inconclusive = small, poorly fitted or top-dose-only effect; inactive = flat fitted curve, though single readings scatter.
Potency is the fitted concentration of half-maximal effect.

A short description of the assay: qHTS to identify inhibitors of the type 1 interferon - major histocompatibility complex class I in skeletal muscle: primary screen against the NCATS Pharmaceutical Collection (AID 1347407). The settings on record: human skeletal muscle cells, IFN-b-induced MHC-I HiBiT luminescence, 24 h; series mostly up to 45.9 µM. The gist of the method:
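Luminescence from HiBiT-tagged endogenous HLA-B*08:01 served as the read-out of IFN-beta-induced MHC class I in CRISPR-engineered C25cl48 myoblasts. Cells received 4 ng/ml IFN-beta plus compound (high final 46 uM, […]) for 24 h.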
Background: qHTS replaces the single test concentration by a dilution series.
With `Nc1ccc2c(c1)CN1C(=O)c3ccccc3C1=N2`, the Potency result is “inactive”.

Take `CN1Cc2cc(C(=O)N3CCC(C4CCNCC4)CC3)ccc2NC(CC(=O)O)C1=O` (centres undefined): the Potency result was “inactive”.

As to `CCOC(=O)OCC/C(SC(=O)OCC)=C(\C)N(C=O)Cc1cnc(C)nc1N`, the Potency result is “inactive”.

In the case of `CO/N=C(\C(=O)O)c1csc(NC(=O)CCl)n1`, the Potency entry was “inactive”.

Take `C/C(=C(/OCCOc1ccc(Cl)cc1)c1ccc(Cl)cc1Cl)n1ccnc1`: the Potency entry was “inactive”.

For `Cc1cc(=O)oc2cc(O[C@@H]3SC[C@@H](O)[C@H](O)[C@H]3O)ccc12`, the Potency result is “inactive”.

In the case of `COc1ccc2nc(SCc3ncc(C)c(OC)c3C)[nH]c2c1`, the Potency result was “inactive”.

For `CC(C)Cc1ccc(C(C)C(=O)OCc2ccccn2)cc1` (centres undefined), the Potency entry is “inactive”.

On to `CCn1ccc(NS(=O)(=O)c2ccc(N)cc2)nc1=O`, for which the Potency entry was “inactive”.

On to `COc1ccc(OC(=O)N(CC(=O)O)Cc2ccc(OCCc3nc(-c4ccccc4)oc3C)cc2)cc1`, for which the Potency result was “inactive”.

As for `CCCCCCOC(=O)NC(=N)c1ccc(NCc2nc3cc(C(=O)N(CCC(=O)OCC)c4ccccn4)ccc3n2C)cc1`, the Potency entry is “inactive”.

With `CC(C)=CCNc1ncnc2c1ncn2[C@@H]1O[C@H](CO)[C@@H](O)[C@H]1O`, the Potency was 7.45 µM (active).

On to `CO/N=C(/C(=O)N[C@@H]1C(=O)N2C(C(=O)[O-])=C(C[n+]3ccn4ncccc43)CS[C@H]12)c1nsc(N)n1`, for which the Potency result is “inactive”.

Take `O=[N+]([O-])c1cncn1CCN1CCOCC1`: the Potency entry was “inactive”.

For the compound `C[C@H](N)C(=O)N[C@@H](C)C(=O)NC1[C@H]2CN(c3nc4c(cc3F)c(=O)c(C(=O)O)cn4-c3ccc(F)cc3F)C[C@@H]12` (some centres undefined), the Potency entry was “inactive”.

Take `CC(C)(C)NCC(O)COc1ccccc1OCC1CCCO1` (centres undefined): the Potency entry was “inactive”.

Regarding `Cc1cc(CCCOc2c(C)cc(-c3noc(C(F)(F)F)n3)cc2C)on1`, the Potency result was “inactive”.

`CC(=O)c1cc2ccccc2s1`: the Potency result is “inactive”.

Consider `CC(C)C(=O)Nc1cccc(C(F)(F)F)c1`, for which the Potency entry is “inactive”.

Regarding `Cc1onc(-c2ccccc2)c1C(=O)Cl`, the Potency result is “inactive”.

For `COc1ccc(CCC(C)=O)cc1`, the Potency entry is “inactive”.

`CCCCC/C=C\C/C=C\CCCCCCCC(=O)NC(C)c1ccccc1` (centres undefined): the Potency result is “inactive”.

`CCOC(=O)C(O)c1ccccc1` (centres undefined): the Potency entry was “inactive”.

As for `O=C1CC2(CCCC2)CC(=O)N1`, the Potency entry was “inactive”.

`CC(C)(C)C1CCC(CC2=C(O)c3ccccc3C(=O)C2=O)CC1` (centres undefined): the Potency result was “inactive”.

On to `O=C(O)c1ccc(OCCN2CCCCC2)cc1`, for which the Potency result is “inactive”.

Take `CCOC(=O)c1cc(=O)c2c(OCC(COc3cccc4oc(C(=O)OCC)cc(=O)c34)OC(=O)[C@@H](N)CCCCN)cccc2o1`: the Potency entry is “inactive”.

Turning to `Cn1cc(S(C)=O)c(=O)c2ccc(F)cc21` (centres undefined), the Potency result is “inactive”.

Turning to `COC(=O)[C@H]1[C@H]2C[C@@H]3c4[nH]c5cc(OC)ccc5c4CCN3C[C@H]2C[C@@H](OC(=O)/C=C/c2ccc(O)c(OC)c2)[C@@H]1OC`, the Potency result is “inactive”.

As to `CC[N+](CC)(CC)CCOC(=O)C(C1CCCC1)C1CCCC1`, the Potency entry was “inactive”.

As for `Cc1ccc(/C=N/n2c(-c3ccccc3)csc2=S)cc1`, the Potency result was “inactive”.

In the case of `O=C(CO)[C@@H](O)[C@H](O)[C@@H](O)CO`, the Potency result was “inactive”.

Regarding `COC(=O)c1cc(Cl)ccc1NS(=O)(=O)C(F)(F)F`, the Potency entry is “inactive”.

With `C[C@@]12CCC[C@H]1[C@@H]1CC[C@H]3C[C@@H](O)CC[C@]3(C)[C@H]1CC2`, the Potency entry was “inactive”.

Take `O=C(Oc1ccccc1)c1cccc(C(=O)Oc2ccccc2)c1`: the Potency entry is “inactive”.

Turning to `CSc1ccc(/C=C2/C(C)=C(CC(=O)O)c3cc(F)ccc32)cc1`, the Potency result was “inactive”.

In the case of `Nc1ccc(C(=O)N2CC3CC(CN(Cc4ccccc4)C3)C2)cc1`, the Potency entry was “inactive”.

Take `Cc1cc(O)c2c(O)c3c(O)cccc3cc2c1`: the Potency result was “inactive”.

With `OCc1c[nH]c2ccccc12`, the Potency result is “inactive”.
